# Shown are actives, neighbours in structure and some others; about 21% of the full set was active somewhere.
# IL1B secr inh – inflammasome signaling inhibition, IL-1 beta readout. THP-1 LPS/ATP IL-1B secretion, AlphaLISA, 16 h; active compounds read low. 4.7% of 360,000 active. activity change, % at 57.5 µM; in the data active = activity change below about -50%; inconclusive = mostly about -30% to -49%
#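 THP-1 cells pretreated 1 hr with compounds (up to 57.5 uM final), then stimulated with LPS (250 ng/mL final) plus ATP (1.25 mM final); secreted IL-1B measured by AlphaLISA after 16 hr, decreased signal indicating inhibition.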
# Gal4-VP16 FLuc – Gal4-VP16 reporter inhibition counter-screen | 3.5% of 310,000 active | Potency, µM (titrated, usually from 53.6 µM), inactives show at the highest dose activity, negative = inhibition, hits mostly inhibitors | AID 2546 | Drosophila S2 Gal4-VP16 UAS-luciferase, luminescence, 20 h;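 note: Gal4-VP16 expression switched on by copper sulfate through the metallothionein promoter; potency is the fitted concentration of half-maximal effect; nearly all actives have a fitted effect of over 50% in size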
# TDP1 cell CPT – growth inhibition of DT40 Tdp1-/-;hTDP1 cells with camptothecin (screen for TDP1 inhibitors) | chicken DT40 Tdp1-/-;hTDP1 cells + 20 nM CPT, ATP luminescence, 48 h | Potency, µM (titrated, usually from 46.2 µM), for inactives: at the top dose activity change, negative = growth inhibition, hits mostly inhibitors | 12% of 420,000 active | AID 686979; note: potency is the fitted concentration of half-maximal effect; nearly all actives have a fitted effect of over 55% in size
#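 Chicken DT40 Tdp1-/- cells complemented with human TDP1, 400 cells/well, exposed to compounds plus 20 nM camptothecin for at least 48 h at 37 C; viability read as ATP content by CellTiter-Glo luminescence.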
# TDP1 cell noCPT – qHTS for Inhibitors of human tyrosyl-DNA phosphodiesterase 1 (TDP1): qHTS in cells in absence of CPT. 15% of 420,000 active. Potency, µM (top dose mostly 46.2 µM), for inactives: at the top dose activity change, negative = growth inhibition, actives largely listed as inhibitors. DT40 Tdp1-/- hTDP1 cells, no CPT, ATP luminescence, 48 h; note: potency is the fitted concentration of half-maximal effect; nearly all actives have a fitted effect of over 55% in size
#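 DT40 Tdp1-/-;hTDP1 cells, no CPT (DMSO vehicle only), 400 cells/well; compounds pin-transferred; ≥48 hr, 37 °C; CellTiter-Glo 30 min RT dark, luminescence read.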
# RORgamma inh – inhibitors of mouse ROR gamma transcriptional activity. P51450. Drosophila S2 Gal4-RORgamma UAS-luciferase reporter, 20 h. Potency, µM (series often up to 53.6 µM), for inactives: top-dose activity change, negative = inhibition, actives largely listed as inhibitors. 5.4% of 310,000 active. AID 2551; note: potency is the fitted concentration of half-maximal effect; nearly all actives have a fitted effect of over 60% in size
# Target sequence (P51450 whole entry, looked up, the tested form may be a part): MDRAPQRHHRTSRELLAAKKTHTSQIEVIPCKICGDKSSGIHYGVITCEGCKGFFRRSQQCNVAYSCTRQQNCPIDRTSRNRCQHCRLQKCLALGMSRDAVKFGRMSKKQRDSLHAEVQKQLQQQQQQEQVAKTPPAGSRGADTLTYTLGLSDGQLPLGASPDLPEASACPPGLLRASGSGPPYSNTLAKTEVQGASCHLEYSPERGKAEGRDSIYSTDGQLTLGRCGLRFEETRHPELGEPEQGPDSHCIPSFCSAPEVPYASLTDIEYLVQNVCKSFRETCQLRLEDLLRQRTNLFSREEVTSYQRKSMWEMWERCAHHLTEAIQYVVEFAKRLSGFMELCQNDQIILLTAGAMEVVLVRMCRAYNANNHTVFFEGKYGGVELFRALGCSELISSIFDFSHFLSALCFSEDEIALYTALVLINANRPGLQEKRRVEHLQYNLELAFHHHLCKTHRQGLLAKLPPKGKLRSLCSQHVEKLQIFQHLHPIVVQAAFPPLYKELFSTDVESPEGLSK
#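 Stable Schneider cell line, Gal4 DNA-binding domain fused to ROR gamma, UAS-luciferase. Cmpd 1 hr RT → CuSO4 700 uM final → 20 hr RT → luciferase reagent 10 min → luminescence.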
# ELG1 repair inh – inhibitors of ELG1-dependent DNA repair in HEK293T cells. HEK293T ELG1-luciferase reporter, luminescence, 16 h; DNA damage induced by 5-fluorouridine. Potency, µM (highest dose often 46.1 µM), for the others: at the highest dose activity change, negative = inhibition, hits mostly inhibitors. 2.3% of 330,000 active; note: potency is the fitted concentration of half-maximal effect; nearly all actives have a fitted effect of over 55% in size
#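 Cells (2,000 per well) received 5-fluorouridine plus test compound or DMSO and were incubated 16 hr at 37 °C, 5% CO2. Luciferase activity was read by luminescence 30 min after ONE-Glo addition; signal suppression marked inhibition of damage-induced ELG1 function.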
# An asterisk follows results filed as active; i = inactive; ? = inconclusive; . = no result given; [ ] = another dose, or the depositor's remark. Unless noted, calls come from the whole dose curve; as a rule, active = well fitted curve in the direction sought with a large enough effect; inconclusive = small, poorly fitted or top-dose-only effect, or another doubt; inactive = no such curve, though single readings can be large; an effect the other way counts as inactive or inconclusive. % is set by controls: 0 for no effect and ±100 for the full control effect.
SMILES,IL1B secr inh,Gal4-VP16 FLuc,TDP1 cell CPT,TDP1 cell noCPT,RORgamma inh,ELG1 repair inh
CCN(CC)c1ccc(NC(=O)c2ccco2)c(C)c1,-10.6,4.8%,?,?,3.0%,?
CC(=O)Nc1ccc(OCc2cn(CC(=O)c3ccc(O)cc3)nn2)cc1,-11.7,.,-14.6%,-11.9%,.,.
CCCSc1ccc([C@@H]2[C@@H]3C(=O)N(CC)C(=O)[C@@H]3[C@]3(C(=O)OC)CCCCN23)cc1,13.6,.,18.4µM*,20.6µM*,.,4.2%
O=C(COC(=O)c1ccc2c(=O)n3c(nc2c1)CCC3)NC1CCS(=O)(=O)C1 (stereo not drawn),2.4,-1.9%,10.2%,-4.6%,13.6%,19.0%
Cc1nc2c(-c3ccc(F)cc3)c(C)nn2c(C)c1CCC(=O)NC(C)CCc1ccco1 (stereo not drawn),?,-7.2%,23.1µM*,23.1µM*,14.4%,-20.7%
O=C(OCC(=O)N1CCC(c2ccccc2)=N1)c1ccc(Cl)s1,-11.4,.,-0.4%,-15.2%,.,4.5%
O=C(CN1CCN(S(=O)(=O)c2ccccc2F)CC1)Nc1ccnn1C1CCCC1,16.3,.,?,20.6µM*,.,-17.7%
CSc1ccc(-c2sc(Nc3ccccc3)n[n+]2-c2ccccc2)cc1,-10.6,-9.5%,16.4µM*,?,-5.8%,3.2%
CCCCC(=O)NNC(=S)NC(=O)c1ccc(C)cc1,60.9,17.8µM*,-104.2%,?,4.47µM*,-13.1%
COc1cc(C2C(C(=O)Nc3ccc(C)cc3C)=C(C)Nc3nc(SCc4ccccc4)nn32)cc(OC)c1OC (stereo not drawn),.,.,20.6µM*,23.1µM*,.,.
CC1(c2ccc3ccccc3c2)NC(=O)N(CC(=O)N2CCN(c3ccccc3O)CC2)C1=O (stereo not drawn),i,-9.1%,?,13µM*,?,-21.4%
O=C1CC(c2cc(F)cc(F)c2)c2cc3c(cc2N1)OCO3 (stereo not drawn),.,.,?,16.4µM*,.,.
Cc1nn(C)c(C)c1CNC(=O)Nc1cccc(Cl)c1C,21.2,4.3%,-1.5%,-19.9%,2.4%,?
Cc1ccc(Cl)cc1N1CCN(C(=O)Cn2c(-c3cccs3)cc3cc(F)ccc32)CC1,.,.,-22.2%,-7.9%,.,.
Cn1c2ccccc2c2c(C(=O)N3CCN(C(=O)c4ccco4)CC3)cn(C3CCCCC3)c(=O)c21,-24.1,-4.9%,?,?,41.7%,?
O=Nc1ccc(NO)c2ccccc12,-6.8,.,?,13µM*,.,.
CC(C)(C)NC(=O)C(=O)N/N=C/c1cccs1,36.7,-6.6%,-2.2%,-1.3%,?,?
O=C(N[C@H]1C/C=C\C[C@@H](CC(=O)N(CCO)Cc2ccccc2)C(=O)N2CCC[C@H]2COC1=O)OCC1c2ccccc2-c2ccccc21,32.6,.,13µM*,18.4µM*,.,-0.1%
O=C(CNc1ccccc1)N/N=C/c1c(O)ccc2ccccc12,216.2,2.82µM*,10.3µM*,6.51µM*,1.58µM*,?
O=C(c1ccccc1)c1coc2ccc(O)c(Cl)c12,-12.4,1.2%,-23.9%,-9.3%,-3.4%,?
Cc1cccc(C)c1NC(=O)CNC(=O)C(Cc1ccccc1)NC(=O)c1ccccc1 (stereo not drawn),-21.4,-0.8%,-16.7%,?,6.4%,1.7%
CCN(CC)c1ncnc2c1ncn2[C@H]1CN(Cc2ccncc2)C[C@@H](CO)O1,10.0,.,-8.8%,?,.,.
C=C(C)COc1ccc(-c2nc(N)ncc2-c2ccc(Br)cc2)c(O)c1,0.0,-7.1%,?,?,10.0%,5.5%
CCOc1cc(C(=O)Nc2ccc(S(=O)(=O)Nc3cc(OC)nc(OC)n3)cc2)cc(OCC)c1OCC,.,.,-13.6%,-24.7%,.,.
Cc1ccc(Cl)cc1N1CCN(C(=O)c2cn(C3CCCCC3)c(=O)c3c2c2ccccc2n3C)CC1,.,.,23.1µM*,18.4µM*,.,.
SMILES,IL1B secr inh,Gal4-VP16 FLuc,TDP1 cell CPT,TDP1 cell noCPT,RORgamma inh,ELG1 repair inh
Cc1cc([N+](=O)[O-])cc(/C=N/n2c(C)nc3ccccc3c2=O)c1O,115.8,4.8%,?,?,12.6µM*,?
CC1CCN(C(=S)c2cn(Cc3cccc(F)c3)c3ccccc23)CC1,-5.6,?,-21.3%,?,10µM*,3.7%
CC1CN(c2ccc(Oc3ccccc3)cc2)c2nc3c(c(=O)[nH]c(=O)n3C)n2C1 (stereo not drawn),0.0,-4.5%,18.4µM*,25.9µM*,24.5%,?
COc1ccc(OCc2nc3c4c(ncn3n2)-c2ccccc2CC42CCCC2)cc1,5.7,-7.9%,?,?,-3.0%,-27.1%
CCC(=O)Nc1c(C)c(CC)nc2ccccc12,0.0,-4.4%,-27.9%,-4.2%,-8.7%,-4.0%
COC(=O)c1ccc(OCC(=O)N2CCCc3ccccc32)cc1,3.9,2.3%,5.2%,-30.0%,0.3%,0.8%
C[C@@H]1CN([C@@H](C)CO)C(=O)c2cc(Br)cnc2O[C@@H]1CN(C)Cc1cncnc1,21.5,.,-3.1%,6.0%,.,.
Cc1ccc(NCC(=O)N/N=C/c2cc3ccccc3nc2Cl)cc1,-21.0,2.9%,23.1µM*,29.1µM*,7.1%,4.1%
COC(=O)Sc1nc(N2CCOCC2)c2c(c1C#N)CC(C)(C)OC2,-20.0,?,25.9µM*,?,?,?
COc1ccc(/C=C2\NC(=S)N(CC3CCCO3)C2=O)c(OC)c1 (stereo not drawn),?,?,?,-23.1%,15.8µM*,17.2%
COc1cccc(/C=C/c2nc(C#N)c(N(C)Cc3ccccc3)o2)c1,.,.,?,23.1µM*,.,.
COc1ccc2sc3ccccc3c(=O)c2c1,-0.7,-9.6%,7.9%,5.6%,-30.3%,?
O=C(NCCO)/C(=C\c1ccc([N+](=O)[O-])o1)NC(=O)c1ccccc1,20.4,7.1%,?,29.1µM*,1.8%,?
COCCN1C(=O)COc2ccccc2C1C(=O)Nc1ccc2c(c1)OCCO2 (stereo not drawn),?,.,10.4%,-20.6%,.,.
Cc1ccc(/C=c2\sc3n(c2=O)CN(c2ccc(Br)cc2)CN=3)o1,-12.7,-3.3%,-9.8%,?,-19.8%,5.0%
CC(=O)NCCCc1nc2ccccc2n1Cc1ccccc1C,11.3,5.1%,-0.8%,-14.4%,0.4%,?
COc1ccc(CNC(=O)c2cc3c(C)nc4ccccc4c3o2)c(OC)c1,45.1,?,16.4µM*,13µM*,?,5.8µM*

# Bioassay records as filed in PubChem.
